Consider four compounds from PubChem BioAssay.

The source made the active and inactive calls. Unless noted, the rule behind the calls is not given here.

Experiment [1] deals with Wnt5a (protein binding on small-molecule microarray). Briefly: Wnt5a binders on small-molecule microarray, primary screen, biophysical, 635/667 nm fluorescence (AID 1142).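 Note: fluorescence read at 667 nm with signal to noise per printed feature.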 To be noted: 635 nm fluorescence, higher = more signal.
The nature of experiment [2]: cell viability in Huh7 cells, primary screen, cytotoxicity control for HCV replication inhibitor project, CellTiter-Glo luminescence, basal, 48 h (AID 1143).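 Note: Huh7 hepatoma cells carrying a hepatitis C replication reporter with no stimulus; test concentration not given here.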 To be noted: Huh7 HCV replicon, higher = more signal, called active from +8 up or from −8 down. In general terms: In ATP-based viability assays light output follows the ATP content of the culture.
The nature of experiment [3]: P. aeruginosa biofilm formation inhibitors, primary screen, PAO1 strain, BacTiter-Glo luminescence, LB-PBS (AID 1144). The conditions noted are these: 12 h, higher = more signal.
Experiment [4] is described as follows: CREB reporter modulators without forskolin, primary screen, cell-based, PC12, CRE-LacZ reporter, unstimulated (AID 1145). The conditions noted are these: no forskolin, luminescence, 4.5 h, higher = more signal, called active from +8 up or from −8 down.
Experiment [5] can be described thus: CREB reporter modulators under forskolin, primary screen, cell-based, PC12, CRE-LacZ reporter, forskolin-stimulated (AID 1146).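 Note: PC12 cells with 6xCRE LacZ reporter stimulated by forskolin 10 µM; beta-galactosidase reporter signal reflecting CREB driven transcription.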 The conditions noted are these: luminescence, 4.5 h, higher = more signal, called active from +8 up or from −8 down.
In experiment [6] the target is Streptavidin (Streptomyces avidinii) (UniProt P22629). The experiment in a line: streptavidin binders on small-molecule microarray, primary screen, artefact control for SMM compound annotation, biophysical, 635/667 nm fluorescence (AID 1147).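 Note: signal reflects streptavidin binding to arrayed compounds as a control protein.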 The conditions noted are these: streptavidin binding, higher = more signal.
Chain of Streptavidin (Streptomyces avidinii) (P22629 whole entry, looked up): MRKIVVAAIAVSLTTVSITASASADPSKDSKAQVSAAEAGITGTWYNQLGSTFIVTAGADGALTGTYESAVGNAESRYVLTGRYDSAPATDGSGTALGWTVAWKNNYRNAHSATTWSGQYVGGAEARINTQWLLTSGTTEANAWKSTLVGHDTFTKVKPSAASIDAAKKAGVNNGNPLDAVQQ
Experiment [7] can be described thus: small-molecule binders of probe aInhba, primary screen, biochemical, small-molecule microarray, 635/667 nm fluorescence (AID 1148).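 Note: score merges 667nm spot fluorescence with signal-to-noise for antibody binding to printed compounds.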 The conditions noted are these: higher = more signal.
Experiment [8] addresses Torsin-1A (Homo sapiens) (UniProt O14656). The experiment in a line: torsin A binders from cell lysate, primary screen, small-molecule microarray, wild-type, 635/667 nm (AID 1149). The conditions noted are these: COS7 hTOR1A-WT lysate, 635 nm fluorescence, higher = more signal.
For experiment [9] the target is unchanged. The experiment in a line: small-molecule binders of mutant TOR1A in lysate, primary screen, cell lysate, small-molecule microarray, COS7 lysate, 635/667 nm fluorescence (AID 1150).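 Note: score pools 667 nm emission and signal to noise measuring lysate protein binding.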 The conditions noted are these: COS7 hTOR1A mutant lysate, 635 nm fluorescence, higher = more signal.
Experiment [10] deals with Sonic hedgehog protein (Shh). Briefly: small-molecule binders of Shh protein, primary screen, biochemical, small-molecule microarray, 635/667 nm fluorescence (AID 1151).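 Note: Shh protein binding to compounds spotted on small-molecule microarray slides; score combines spot fluorescence intensity with signal-to-noise across triplicate slides.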 To be noted: small-molecule microarray binding, 635 nm fluorescence; higher = more signal.
Experiment [11] is described as follows: E. coli DRC41 culture turbidity changes, primary screen, E. coli filamentation inducer project, strain DRC41, OD650, 48 h (AID 1152).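 Note: E. coli MC1000 strain DRC41 lacking acrAB efflux pump and sulA.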 To be noted: E. coli DRC41 (acrAB sulA), higher = more signal, called active from +8 up or from −8 down.
Experiment [12] can be described thus: small-molecule binders of probe aLefty1, primary screen, biochemical, small-molecule microarray, 635/667 nm fluorescence (AID 1153).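 Note: score merges spot fluorescence with signal-to-noise ratio from the scanned slide images.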 The conditions noted are these: higher = more signal.
The nature of experiment [13]: PSAC antagonists in infected red cells, primary screen, cell-based, P. falciparum Indochina, OD700, 1 h (AID 1154). To be noted: P. falciparum Indochina infected RBC osmotic lysis, higher = more signal, called active from +8 up or from −8 down.
Experiment [14] is described as follows: PSAC antagonists in infected red cells, primary screen, cell-based, P. falciparum Indochina, OD700, 2 h (AID 1155).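 Note: lysis reports solute entry through the parasite surface anion channel PSAC; channel blockers reduce lysis of infected cells.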 The conditions noted are these: P. falciparum Indochina infected erythrocytes, osmotic lysis OD700; higher = more signal, called active from +8 up or from −8 down.
A short description of experiment [15]: osmotic lysis modulators in infected erythrocytes, primary screen, PSAC antagonist project, cell-based, P. falciparum Indochina, OD700, 3 h (AID 1156). The conditions noted are these: higher = more signal, called active from +8 up or from −8 down.
A short description of experiment [16]: PSAC antagonists in infected red cells, primary screen, cell-based, P. falciparum Indochina, OD700, 18 h (AID 1157). To be noted: P. falciparum Indochina infected erythrocytes, osmotic lysis OD700, 18 h; higher = more signal, called active from +8 up or from −8 down.
A short description of experiment [17]: modulators of S6 phosphorylation in cells, primary screen, cell-based, A549, cytoblot, luminescence, serum-stimulated (AID 1158).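 Note: serum-stimulated A549 lung adenocarcinoma cells; signal is phosphorylated S6 detected by cytoblot immunostaining with HRP secondary.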 The conditions noted are these: A549 phospho-S6 cytoblot, 5 h, higher = more signal.
For experiment [18], the target named is NADPH oxidase 2 (Homo sapiens) (UniProt P04839). Briefly: NOX2-dependent H2O2 signal modulators, primary screen, NOX inhibitor project, cell-based, HEK293-NOX2, PMA-stimulated, Amplex Red fluorescence (AID 1159). Note: test concentration not given here. To be noted: 45 min, higher = more signal, called active from +8 up or from −8 down.
Chain of NADPH oxidase 2 (Homo sapiens) (P04839 whole entry, looked up): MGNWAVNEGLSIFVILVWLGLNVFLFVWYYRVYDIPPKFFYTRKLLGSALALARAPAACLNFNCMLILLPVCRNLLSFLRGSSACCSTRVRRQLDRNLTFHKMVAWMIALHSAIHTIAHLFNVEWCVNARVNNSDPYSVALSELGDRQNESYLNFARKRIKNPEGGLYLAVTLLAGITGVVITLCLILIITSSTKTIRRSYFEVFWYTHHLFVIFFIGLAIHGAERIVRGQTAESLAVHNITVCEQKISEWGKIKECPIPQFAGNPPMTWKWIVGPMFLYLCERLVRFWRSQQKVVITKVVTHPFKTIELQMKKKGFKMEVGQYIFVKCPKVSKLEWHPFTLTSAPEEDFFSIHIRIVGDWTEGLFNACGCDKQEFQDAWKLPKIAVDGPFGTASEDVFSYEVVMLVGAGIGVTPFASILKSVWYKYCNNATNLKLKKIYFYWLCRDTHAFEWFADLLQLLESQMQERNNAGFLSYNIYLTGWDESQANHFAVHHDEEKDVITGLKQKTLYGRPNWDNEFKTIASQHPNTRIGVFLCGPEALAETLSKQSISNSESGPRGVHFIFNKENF
For experiment [19], the target named is NADPH oxidase 4 (Homo sapiens) (UniProt Q9NPH5). Briefly: NOX4-dependent H2O2 signal modulators, primary screen, NOX inhibitor project, cell-based, HEK293-NOX4, tetracycline-induced, Amplex Red fluorescence (AID 1160). The conditions noted are these: 45 min, higher = more signal, called active from +8 up or from −8 down.
Chain of NADPH oxidase 4 (Homo sapiens) (Q9NPH5 whole entry, looked up): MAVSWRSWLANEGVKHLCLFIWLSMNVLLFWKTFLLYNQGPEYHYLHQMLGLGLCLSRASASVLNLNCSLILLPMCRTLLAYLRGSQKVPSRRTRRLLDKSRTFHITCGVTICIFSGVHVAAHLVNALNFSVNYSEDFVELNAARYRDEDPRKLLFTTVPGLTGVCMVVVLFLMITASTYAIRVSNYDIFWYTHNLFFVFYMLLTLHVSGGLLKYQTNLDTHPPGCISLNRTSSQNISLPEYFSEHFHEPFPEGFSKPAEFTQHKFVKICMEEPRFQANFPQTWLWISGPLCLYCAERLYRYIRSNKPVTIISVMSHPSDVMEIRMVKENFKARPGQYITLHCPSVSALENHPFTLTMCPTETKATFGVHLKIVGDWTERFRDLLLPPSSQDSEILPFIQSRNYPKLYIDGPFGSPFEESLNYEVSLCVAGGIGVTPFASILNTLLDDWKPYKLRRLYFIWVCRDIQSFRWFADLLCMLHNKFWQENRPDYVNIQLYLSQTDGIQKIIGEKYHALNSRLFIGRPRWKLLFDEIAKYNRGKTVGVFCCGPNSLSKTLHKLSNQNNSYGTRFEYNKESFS
The target in experiment [20] is NADPH oxidase 5 (Homo sapiens) (UniProt Q96PH1). The experiment in a line: NOX5-dependent H2O2 signal modulators, primary screen, NOX inhibitor project, cell-based, HEK293-NOX5, Amplex Red fluorescence (AID 1161). To be noted: HEK293-NOX5, ionomycin, 45 min, higher = more signal.
Chain of NADPH oxidase 5 (Homo sapiens) (Q96PH1 whole entry, looked up): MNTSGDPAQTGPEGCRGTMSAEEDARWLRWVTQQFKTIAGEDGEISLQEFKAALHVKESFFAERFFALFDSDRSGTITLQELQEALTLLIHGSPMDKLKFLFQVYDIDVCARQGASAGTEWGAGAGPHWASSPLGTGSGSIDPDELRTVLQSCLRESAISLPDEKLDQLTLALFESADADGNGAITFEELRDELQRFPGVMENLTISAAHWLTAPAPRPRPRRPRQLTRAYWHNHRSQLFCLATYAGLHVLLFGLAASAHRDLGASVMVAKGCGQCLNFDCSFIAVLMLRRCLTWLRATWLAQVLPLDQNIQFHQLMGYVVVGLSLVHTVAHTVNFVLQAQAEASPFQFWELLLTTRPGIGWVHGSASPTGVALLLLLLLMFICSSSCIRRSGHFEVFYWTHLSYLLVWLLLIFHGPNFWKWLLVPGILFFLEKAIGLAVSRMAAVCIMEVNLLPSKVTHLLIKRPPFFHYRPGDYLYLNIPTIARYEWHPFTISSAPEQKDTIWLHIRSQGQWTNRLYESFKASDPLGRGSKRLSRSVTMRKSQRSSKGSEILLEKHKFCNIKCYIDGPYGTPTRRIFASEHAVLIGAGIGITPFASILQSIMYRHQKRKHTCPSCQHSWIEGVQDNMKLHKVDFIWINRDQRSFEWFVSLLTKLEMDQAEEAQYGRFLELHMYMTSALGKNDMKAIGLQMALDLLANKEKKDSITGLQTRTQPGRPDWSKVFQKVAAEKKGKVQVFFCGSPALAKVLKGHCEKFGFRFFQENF

Chain of Torsin-1A (Homo sapiens) (O14656 whole entry, looked up): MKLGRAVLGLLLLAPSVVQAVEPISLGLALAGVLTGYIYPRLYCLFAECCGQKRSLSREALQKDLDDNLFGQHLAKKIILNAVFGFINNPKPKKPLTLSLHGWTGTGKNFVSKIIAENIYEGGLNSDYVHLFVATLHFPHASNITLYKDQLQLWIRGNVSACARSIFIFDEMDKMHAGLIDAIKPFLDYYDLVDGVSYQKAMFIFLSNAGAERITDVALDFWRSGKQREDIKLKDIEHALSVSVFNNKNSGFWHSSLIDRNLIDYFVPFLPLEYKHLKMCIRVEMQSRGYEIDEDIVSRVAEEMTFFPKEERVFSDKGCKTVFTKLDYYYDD

Regarding `O=C1OCCC=C[C@H]2OC34C=CCN(c5ccc6ccccc6c5)C(=O)[C@H]3N(CCCO)C(=O)[C@@H]4C12` (stereo not given in full), the composite z-score in experiment [1] was -1.2; in experiment [6], -1.16; in experiment [7], -0.239; in the experiment with Torsin-1A (Homo sapiens) [8] it was -1.44; with Torsin-1A (Homo sapiens) [9] it was -1.79; in [10], -1.93. The composite z-score in experiment [12] was -0.291. Also, the z-score in experiment [2] is -2.26 (inactive); in [3] it was -0.633 (inactive); in [4], -0.0778 (inactive); in [5], -0.301 (inactive); in experiment [11], 0.181 (inactive); in [13] it was 0.204 (inactive). The z-score in experiment [14] was -0.568 (inactive); in [15] it was 0.676 (inactive); in [16] it was -1.27 (inactive); in experiment [17] it was 0.684; in [18] it was 0.755 (inactive); in [19], -0.644 (inactive). This compound returned a z-score in experiment [20] of 0.741.

In the case of `CCCC1(C(=O)OC)C=C2C(=C(C)C(=O)C2C)CN1` (stereo not given), the composite z-score in experiment [1] is 0.0439; in experiment [6] it was -0.381; in [7], 0.0487; with Torsin-1A (Homo sapiens) [8], 0.149; with Torsin-1A (Homo sapiens) [9], -0.0341; in [10], -0.552. Besides, the composite z-score in experiment [12] worked out at 0.193. In addition, the z-score is 0.442 (inactive) in experiment [2]; -0.473 (inactive) in experiment [3]; 2.3 (inactive) in [4]; 2.15 (inactive) in [5]; -1.8 (inactive) in [11]; -0.0775 (inactive) in experiment [13]. Besides, the z-score in experiment [14] was -0.0273 (inactive); in experiment [15], -0.0148 (inactive); in experiment [16], 0.274 (inactive); in [17] it was -0.386; in experiment [18], 0.43 (inactive); in experiment [19], -1.28 (inactive). Further, the z-score in experiment [20] was -2.88.

As for `CCCCCN1CC=CC23O[C@@H]4/C=C\CCC(C)OC(=O)C4[C@H]2C(=O)N(C(CO)C(C)C)[C@@H]3C1=O` (stereo not given in full), the composite z-score is -0.236 in experiment [1]; -0.282 in [6]; -0.101 in [7]; -1.36 with Torsin-1A (Homo sapiens) [8]; -0.303 with Torsin-1A (Homo sapiens) [9]; 0.866 in experiment [10]. The composite z-score in [12] was -0.106. Besides, the z-score in [2] was 0.209 (inactive); in experiment [3] it was -1.34 (inactive); in [4], -1.58 (inactive); in experiment [5], -0.601 (inactive); in [11], 1.66 (inactive); in experiment [13], 1.38 (inactive). For the same compound, the z-score in [14] is 0.881 (inactive); in [15], 1.2 (inactive); in [16], 0.699 (inactive); in experiment [17], -0.0209; in experiment [18] it was 1.36 (inactive); in experiment [19] it was -0.231 (inactive). In experiment [20], this compound yielded a z-score of 1.86.

Consider `C=C(COC)/C(=C/C[C@H](OC(=O)c1ccncc1)c1ccccc1OCCO)c1cc(C(=O)OC)ccc1OC`, for which the composite z-score in [1] is 0.163; in [6] it was -0.275; in experiment [7], -0.0136; with Torsin-1A (Homo sapiens) [8] it was 1.19; in the experiment with Torsin-1A (Homo sapiens) [9], 0.664; in experiment [10], 1.71. In experiment [12], the composite z-score is 0.307. Moreover, the z-score was -2.17 (inactive) in experiment [2]; 0.492 (inactive) in experiment [3]; 11.9 (active) in experiment [4]; 2.47 (inactive) in experiment [5]; -0.604 (inactive) in [11]; 14 (active) in experiment [13]. Further, the z-score in experiment [14] is 2.43 (inactive); in [15] it was 2.72 (inactive); in experiment [16], 0.773 (inactive); in experiment [17], 0.0976; in [18], -1.21 (inactive); in [19] it was 0.0788 (inactive). Further, in [20], the z-score was -1.62.
